# Measured values reported in PubChem BioAssay (Tox21).
# Several values for one entry are separate records, joined by “and”; a condition that tells them apart may be missing. Equal values may be shown once. Where a structure was tested more than once in an assay, its records may differ in their call. Activity calls are given as the source filed them. A call without a number means that no potency is given here. Unless noted, the call rests on the fitted dose curve; in most records, active means well fitted curve in the direction sought with a large enough effect in the repeat runs; inconclusive means weak or mixed curves; inactive means no such curve, though single readings can be large; an effect the other way counts as inactive or inconclusive.
# Key:
# [1] = qHTS assay to identify small molecule antagonists of the glucocorticoid receptor (GR) signaling pathway - cell viability counter screen (AID 720693); further: nearly all actives have a fitted effect of over 55% in size
# [2] = qHTS assay for identifying genotoxic compounds that show differential cytotoxicity against isogenic chicken DT40 cell lines with known DNA damage response pathways - wild type cell line (AID 743012); further: nearly all actives have a fitted effect of over 60% in size; further: potency means the concentration at half of the fitted maximal effect
# Method in brief: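 Parental DNA repair-proficient DT40 cells, 300 per well, were pre-incubated ~0.5 h at 37 C/5% CO2, pin-dosed with compounds in DMSO, then incubated 40 h. Viability was read as CellTiter-Glo luminescence after 30 min at room temperature.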
# [3] = qHTS assay for identifying genotoxic compounds that show differential cytotoxicity against isogenic chicken DT40 cell lines with known DNA damage response pathways - Rev3 mutant cell line (AID 743014); further: nearly all actives have a fitted effect of over 55% in size; further: potency means the concentration at half of the fitted maximal effect
# [4] = qHTS assay for identifying genotoxic compounds that show differential cytotoxicity against isogenic chicken DT40 cell lines with known DNA damage response pathways - Rad54/Ku70 mutant cell line (AID 743015); further: nearly all actives have a fitted effect of over 60% in size; further: potency means the concentration at half of the fitted maximal effect
# [5] = qHTS assay to identify small molecule antagonists of the androgen receptor (AR) signaling pathway - cell viability counter screen (AID 743033; further: nearly all actives have a fitted effect of over 45% in size)
# [6] = qHTS assay to identify small molecule antagonists of the androgen receptor (AR) signaling pathway using the MDA cell line - cell viability counter screen (AID 743041; further: nearly all actives have a fitted effect of over 45% in size)
# Method in brief: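 MDA-kb2 AR-luc cells (MMTV-luciferase, AR/GR responsive) treated with compounds plus R1881 agonist for 16 h at 37C. CellTiter-Fluor added at 15.5 h; fluorescence read after 30 min in the same wells.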
# [7] = qHTS assay to identify small molecule antagonists of the thyroid receptor (TR) signaling pathway - cell viability counter screen (AID 743064); further: nearly all actives have a fitted effect of over 50% in size; further: potency means the concentration at half of the fitted maximal effect
# Method in brief: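 In-well cytotoxicity read by CellTiter-Fluor (30 min, 37 C) following 23.5 h exposure of GH3 cells bearing a TRE-luciferase sensor. Compounds were added alongside 1 nM (final) T3 to drive TR transactivation.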
# [8] = qHTS assay to identify small molecule antagonists of the thyroid receptor (TR) signaling pathway (AID 743065); further: nearly all actives have a fitted effect of over 55% in size; further: potency means the concentration at half of the fitted maximal effect
# Method in brief: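 GH3.TRE-Luc rat pituitary cells (two TREs driving luciferase) were dosed with compound, then stimulated with 1 nM T3 (final) for 23.5 h at 37 C. ONE-Glo luminescence was the read-out, with CellTiter-Fluor fluorescence as the cytotoxicity counter-screen.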
# [9] = tested on: thyroid hormone receptor (rat, GH3 cells); experiment: qHTS assay to identify small molecule agonists of the thyroid receptor (TR) signaling pathway (AID 743066; calls by dose curve)
# [10] = molecular target: Estrogen receptor (Homo sapiens) (UniProt P03372); experiment: qHTS assay to identify small molecule antagonists of the estrogen receptor alpha (ER-alpha) signaling pathway (AID 743069; active means well fitted curve in the direction sought with a large enough effect in the signal ratio in the repeat runs, not every such curve was filed as active; inconclusive means weak or mixed curves, or effect the other way; inactive means no such curve, though single readings can be large or run the other way; the % refers to the signal ratio; further: potency means the concentration at half of the fitted maximal effect)
# Method in brief: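 HEK293 ER-alpha-UAS-bla GripTite cells, held overnight in 2% charcoal-stripped FBS, 5,000 cells/well, preincubated 4 h, then compound plus 17beta-estradiol for 18 h at 37C. Beta-lactamase read by LiveBLAzer B/G FRET substrate, 2 h at room temperature.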
# [11] = qHTS assay to identify small molecule antagonists of the estrogen receptor alpha (ER-alpha) signaling pathway - cell viability counter screen (AID 743074; calls by dose curve;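 further: HEK293 cells carrying ER-alpha-UAS-bla reporter stimulated with 17beta-estradiol; nearly all actives have a fitted effect of over 45% in size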)
# [12] = molecular target: Estrogen receptor (Homo sapiens) (UniProt P03372); experiment: qHTS assay to identify small molecule agonists of the estrogen receptor alpha (ER-alpha) signaling pathway (AID 743075; calls by dose curve)
# [13] = molecular target: Estrogen receptor (Homo sapiens) (UniProt P03372); experiment: qHTS assay to identify small molecule agonists of the estrogen receptor alpha (ER-alpha) signaling pathway using the BG1 cell line (AID 743079); further: nearly all actives have a fitted effect of over 20% in size; further: potency means the concentration at half of the fitted maximal effect
# [14] = qHTS assay to identify small molecule antagonists of the estrogen receptor alpha (ER-alpha) signaling pathway using the BG1 cell line (AID 743080; calls by dose curve;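 further: BG1 cells stimulated with 17beta-estradiol alongside compound; series mostly up to about 70 µM; nearly all actives have a fitted effect of over 25% in size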)
# Method in brief: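 Endogenous full-length ER-alpha in BG1-Luc-4E2 cells drives a stably integrated 4×ERE luciferase gene; compounds were tested against 17beta-estradiol over 21.5 h, with luminescence and multiplexed viability fluorescence recorded.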
# [15] = qHTS assay to identify small molecule antagonists of the estrogen receptor alpha (ER-alpha) signaling pathway using the BG1 cell line - cell viability counter screen (AID 743081);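 further: compound given together with 17beta-estradiol as the ER stimulus; series mostly up to about 70 µM; nearly all actives have a fitted effect of over 45% in size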
# Aromatase (Homo sapiens) = Aromatase (Homo sapiens) (UniProt P11511); experiment: qHTS assay to identify aromatase inhibitors (AID 743083); further: series mostly up to about 70 µM; nearly all actives have a fitted effect of over 55% in size
# [16] = qHTS assay to identify aromatase inhibitors - cell viability counter screen (AID 743084)
# [17] = molecular target: Androgen receptor (Homo sapiens) (UniProt P10275); experiment: qHTS assay to identify small molecule antagonists of the androgen receptor (AR) signaling pathway (AID 743035; active means well fitted inhibition curve with a large enough effect in the signal ratio in the repeat runs, not every such curve was filed as active; inconclusive means weak or mixed curves, or effect the other way; inactive means no such curve, though single readings can be large or run the other way; the % refers to the signal ratio)
# Method in brief: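 HEK293 cells stably carrying a UAS-driven beta-lactamase reporter (AR-UAS-bla GripTite) were plated for 4 h at 37C, then given compound and the agonist R1881 and incubated 16 h. Reporter activity was read by LiveBLAzer B/G FRET fluorescence after 2 h at room temperature.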
# [18] = molecular target: Androgen receptor (Homo sapiens) (UniProt P10275); experiment: qHTS assay to identify small molecule agonists of the androgen receptor (AR) signaling pathway (AID 743036; active means well fitted activation curve with a large enough effect in the signal ratio in the repeat runs, with a control signal flat, not every such curve was filed as active; inconclusive means weak or mixed curves, or effect the other way; inactive means no such curve, though single readings can be large or run the other way; the % refers to the signal ratio)
# Method in brief: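 Activation was read as beta-lactamase FRET signal from LiveBLAzer B/G substrate, added for 2 h at room temperature. Before that, GeneBLAzer AR-UAS-bla GripTite (HEK293) cells had 16 h compound exposure at 37C.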
# [19] = molecular target: Androgen receptor (Homo sapiens) (UniProt P10275); experiment: qHTS assay to identify small molecule antagonists of the androgen receptor (AR) signaling pathway using the MDA cell line (AID 743042; further: nearly all actives have a fitted effect of over 55% in size)
# Method in brief: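 MDA-kb2 breast carcinoma cells carrying MMTV-luciferase (AR/GR responsive) were co-treated with compounds and the agonist R1881 for 16 h at 37C. Inhibition read as ONE-Glo luminescence; CellTiter-Fluor fluorescence measured in parallel for cytotoxicity.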
# Sequence of Androgen receptor (Homo sapiens) (P10275 whole entry, looked up): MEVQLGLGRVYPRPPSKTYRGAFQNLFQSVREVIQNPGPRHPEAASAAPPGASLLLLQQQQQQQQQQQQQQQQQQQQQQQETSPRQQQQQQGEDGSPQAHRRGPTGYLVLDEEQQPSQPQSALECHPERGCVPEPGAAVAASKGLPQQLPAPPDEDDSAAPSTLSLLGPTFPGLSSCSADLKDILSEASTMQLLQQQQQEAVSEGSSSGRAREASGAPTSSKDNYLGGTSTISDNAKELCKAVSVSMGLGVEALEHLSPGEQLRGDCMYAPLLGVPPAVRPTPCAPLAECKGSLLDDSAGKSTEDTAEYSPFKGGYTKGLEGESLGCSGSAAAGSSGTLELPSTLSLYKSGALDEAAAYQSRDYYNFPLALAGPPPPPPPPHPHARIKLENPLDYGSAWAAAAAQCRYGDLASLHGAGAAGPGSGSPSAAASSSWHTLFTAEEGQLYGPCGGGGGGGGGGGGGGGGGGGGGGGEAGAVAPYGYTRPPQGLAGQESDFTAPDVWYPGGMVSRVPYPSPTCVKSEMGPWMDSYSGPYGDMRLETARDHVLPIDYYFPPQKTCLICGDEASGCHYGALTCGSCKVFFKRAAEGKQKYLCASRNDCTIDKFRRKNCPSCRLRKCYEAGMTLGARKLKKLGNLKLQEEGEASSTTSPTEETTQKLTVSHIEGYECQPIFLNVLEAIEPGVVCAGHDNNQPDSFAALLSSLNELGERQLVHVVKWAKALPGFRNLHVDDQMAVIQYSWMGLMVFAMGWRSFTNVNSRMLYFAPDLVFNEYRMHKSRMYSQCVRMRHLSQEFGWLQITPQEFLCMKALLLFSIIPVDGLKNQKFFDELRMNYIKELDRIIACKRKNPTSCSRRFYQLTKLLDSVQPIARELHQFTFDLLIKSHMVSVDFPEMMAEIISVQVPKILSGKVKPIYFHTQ
# Sequence of Aromatase (Homo sapiens) (P11511 whole entry, looked up): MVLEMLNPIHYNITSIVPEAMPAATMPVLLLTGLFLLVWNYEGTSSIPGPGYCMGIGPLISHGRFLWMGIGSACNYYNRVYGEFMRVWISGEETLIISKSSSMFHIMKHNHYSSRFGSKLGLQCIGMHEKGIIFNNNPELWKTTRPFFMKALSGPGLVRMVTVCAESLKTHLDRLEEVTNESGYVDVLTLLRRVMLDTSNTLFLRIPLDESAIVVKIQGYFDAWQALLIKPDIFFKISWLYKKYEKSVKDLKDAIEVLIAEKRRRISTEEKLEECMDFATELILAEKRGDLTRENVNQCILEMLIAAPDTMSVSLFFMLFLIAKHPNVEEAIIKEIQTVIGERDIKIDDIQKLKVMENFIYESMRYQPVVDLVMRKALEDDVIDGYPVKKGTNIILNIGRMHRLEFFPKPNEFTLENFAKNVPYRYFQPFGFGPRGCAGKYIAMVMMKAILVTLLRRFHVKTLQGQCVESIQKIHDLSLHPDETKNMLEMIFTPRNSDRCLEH
# Sequence of Estrogen receptor (Homo sapiens) (P03372 whole entry, looked up): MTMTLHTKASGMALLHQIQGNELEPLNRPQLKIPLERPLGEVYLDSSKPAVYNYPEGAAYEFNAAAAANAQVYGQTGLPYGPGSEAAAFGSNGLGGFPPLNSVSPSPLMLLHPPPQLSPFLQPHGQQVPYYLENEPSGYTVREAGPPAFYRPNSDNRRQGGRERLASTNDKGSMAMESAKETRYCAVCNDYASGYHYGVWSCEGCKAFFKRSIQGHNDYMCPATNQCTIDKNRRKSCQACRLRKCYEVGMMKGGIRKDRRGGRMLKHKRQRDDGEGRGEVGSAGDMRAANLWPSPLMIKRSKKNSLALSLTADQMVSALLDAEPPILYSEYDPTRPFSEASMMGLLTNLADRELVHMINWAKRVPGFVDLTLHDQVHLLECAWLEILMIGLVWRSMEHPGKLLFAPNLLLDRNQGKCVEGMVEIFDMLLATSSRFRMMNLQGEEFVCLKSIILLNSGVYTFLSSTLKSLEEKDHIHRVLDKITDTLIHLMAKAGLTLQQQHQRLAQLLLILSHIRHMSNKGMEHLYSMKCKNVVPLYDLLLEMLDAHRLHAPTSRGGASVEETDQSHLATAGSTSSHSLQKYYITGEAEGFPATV
SMILES,outcome [1],Potency [2],Potency [3],Potency [4],outcome [5],Potency [6],Potency [7],Potency [8],outcome [9],Potency [10],Potency [11],outcome [12],Potency [13],outcome [14],Potency [15],Potency (Aromatase (Homo sapiens)),Potency [16],Potency [17],outcome [18],outcome [19]
Cc1nnc(SCC2=C(C(=O)O)N3C(=O)[C@@H](NC(=O)Cn4cnnn4)[C@H]3SC2)s1,inactive,inactive,inactive,inactive,inactive,inactive,inactive,inactive,inactive,inactive,inactive,inactive,inactive,inactive,inactive,inactive,inactive,–,–,–
NCCCN1CCN(CCCN)CC1,inactive,inactive,inactive,inactive,inactive,inactive,inactive,inactive,inactive,inactive,inactive,inactive,inactive,inactive,inactive,inactive,inactive,inactive,inactive,inactive
Nc1cccc(S(=O)(=O)O)c1,inactive,inactive,inactive,inactive,inactive,inactive,inactive,inactive,inactive,inactive,inactive,inactive,inactive,inactive,inactive,inactive,inactive,inactive,inactive,inactive
CCc1cc(Cl)c(OC)c(C(=O)NC[C@@H]2CCCN2CC)c1O,inactive,5.96 µM (active) and 8.04 µM (active) and 6.68 µM (active),7.5 µM (active) and 9.02 µM (active) and 9.44 µM (active),11.9 µM (active) and 10.1 µM (active),inactive,inactive,23.7 µM (active) and 7.5 µM (active),23.7 µM (active) and 11.4 µM (active) and 11.9 µM (active),inactive,inactive,inactive,inactive,10.6 µM (active) and inactive,inactive,inactive,inactive,inactive,–,–,–
CC(C)OC(C)C,inactive,inactive,inactive,inactive,inactive,inactive,inactive,inactive,inactive,inactive,inactive,inactive,inactive,inactive,inactive,inactive,inactive,–,–,–
OC[C@H]1O[C@@H](O[C@H]2[C@H](O)[C@@H](O)[C@H](O)O[C@@H]2CO)[C@H](O)[C@@H](O)[C@H]1O,inactive,inactive,inactive,inactive,inactive,inactive,inactive,inactive,inactive,inactive,inactive,inactive,inactive,inactive,inactive,inactive,inactive,inactive,inactive,inactive
C[C@@H]1CN(c2c(F)c(F)c3c(=O)c(C(=O)O)cn(C4CC4)c3c2F)C[C@H](C)N1,inactive,inactive,inactive,inactive,inactive,inactive,–,–,inactive,inactive,inactive,inactive,inactive,inactive,inactive,inactive,inactive,inactive,–,inactive
CC1=CC(=O)CC(C)(C)C1=O,inactive,inactive,inactive,inactive,inactive,inactive,inactive,inactive,inactive,inactive,inactive,inactive,inactive,inactive,inactive,inactive,inactive,–,–,–
CC(C)S,inactive,inactive,inactive,inactive,inactive,inactive,inactive,inactive,inactive,inactive,inactive,inactive,inactive,inactive,inactive,inactive,inactive,–,–,–
CCCCC1CCC(=O)O1 (stereo not drawn),inactive,inactive,inactive,inactive,inactive,inactive,inactive,inactive,inactive,inactive,inactive,inactive,inactive,inactive,inactive,inactive,inactive,–,–,–
CC(C)C1=CC2=CC[C@@H]3[C@](C)(CCC[C@@]3(C)C(=O)O)[C@H]2CC1,inactive,inactive,inactive,inactive,inactive,inactive,inactive,inactive,inactive,inactive and 54.9 µM [inconclusive] (active),inactive,inactive,inactive,inactive,inactive,inactive,inactive,–,–,–
Cn1cnc2c(F)c(Nc3ccc(Br)cc3Cl)c(C(=O)NOCCO)cc21,inactive,inactive,inactive,inactive,inactive,inactive,–,–,inactive,–,inactive,–,–,–,inactive,inactive,inactive,inactive,inactive,–
CC/C=C\CCOC(=O)CCCCC,inactive,inactive,inactive,inactive,inactive,inactive,inactive,inactive,inactive,inactive,inactive,inactive,inactive,inactive,inactive,inactive,inactive,–,–,–
C=Cc1ccccc1,inactive,inactive,inactive,inactive,inactive,inactive,inactive,inactive,inactive,inactive,inactive,inactive,inactive,inactive,inactive,inactive,inactive,–,–,–
Oc1ccccc1F,inactive,inactive,inactive,inactive,inactive,inactive,inactive,inactive,inactive,inactive,inactive,inactive,inactive,inactive,inactive,inactive,inactive,–,–,–
CCCCc1ccc2nc(NC(=O)OC)[nH]c2c1,inactive,56.9 nM (active),80.4 nM (active),114 nM (active),inactive,inactive,114 nM (active),–,–,inactive,–,–,2.27 µM (active),–,inactive,inactive,inactive,–,–,inactive
